Data from the supplement of paper PMC12350171.
Where a name gives a salt, the structure may show the parent alone. Unmarked numbers belong to inactive results.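 The calls were made as follows: active = AUC significantly below DMSO controls by Student t-fit with adjusted P under 0.01; inactive = not significantly reduced.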

Test system: Haemophilus parainfluenzae
Test: growth AUC normalised to DMSO control (fraction of control); higher = less growth inhibition, active = hit call of the paper
Settings: 20 µM
Procedure, shortened: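 Pathogens were passaged twice under anaerobic conditions, then inoculated into pre-reduced mGAM plates at a starting OD578 of 0.01, with compound at 20 μM and 1% DMSO, and sealed with breathable membranes. For Haemophilus parainfluenzae, the medium was supplemented with hemin and NAD. OD578 was read every hour for 24 h in three biological replicates. Growth-curve AUC was calculated by the trapezoidal rule up to the exponential-to-stationary transition and normalised to DMSO controls on the same plate.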

**Q.** For CN1CC2c3ccccc3Oc3ccc(Cl)cc3C2C1 (configuration not stated) [Asenapine maleate], which “growth AUC normalised to DMSO control” value is on record?
**A.** 0.851 (active)

**Q.** For CCCC1O[C@@H]2C[C@H]3[C@@H]4CCC5=CC(=O)C=C[C@]5(C)[C@H]4[C@@H](O)C[C@]3(C)[C@]2(C(=O)CO)O1 (some centres not stated) [Budesonide], which “growth AUC normalised to DMSO control” value is on record?
**A.** 0.964

**Q.** How did the “growth AUC normalised to DMSO control” value turn out when CCN(CCCCOC(=O)c1ccc(OC)c(OC)c1)C(C)Cc1ccc(OC)cc1 (configuration not stated) [Mebeverine hydrochloride] was run?
**A.** 1.03

**Q.** How did the “growth AUC normalised to DMSO control” value turn out when O=C(N/N=C/c1ccc([N+](=O)[O-])o1)c1ccc(O)cc1 [Nifuroxazide] was run?
**A.** 0.532 (active)

**Q.** With CC(CNC1CCCCC1)OC(=O)c1ccccc1 (configuration not stated) [Hexylcaine hydrochloride] as the molecule, how does the “growth AUC normalised to DMSO control” value read?
**A.** 0.995

**Q.** How did the “growth AUC normalised to DMSO control” value turn out when CC(C)(O/N=C(\C(=O)N[C@@H]1C(=O)N2C(C(=O)[O-])=C(C[n+]3ccccc3)CS[C@H]12)c1csc(N)n1)C(=O)O [Ceftazidime pentahydrate] was run?
**A.** 0.079 (active)

**Q.** How did the “growth AUC normalised to DMSO control” value turn out when CNNCc1ccc(C(=O)NC(C)C)cc1 [Procarbazine hydrochloride] was run?
**A.** 0.995

**Q.** COc1ccc(C(Cl)=C(c2ccc(OC)cc2)c2ccc(OC)cc2)cc1 [Chlorotrianisene] was tested. Which “growth AUC normalised to DMSO control” value did it give?
**A.** 0.951

**Q.** How did the “growth AUC normalised to DMSO control” value turn out when CCN(CC)CCNC(=O)c1cc(S(C)(=O)=O)ccc1OC [Tiapride hydrochloride] was run?
**A.** 0.993

**Q.** Which “growth AUC normalised to DMSO control” value does the source give for CCC(=O)O[C@]1(C(=O)SCF)[C@H](C)C[C@H]2[C@@H]3C[C@H](F)C4=CC(=O)C=C[C@]4(C)[C@@]3(F)[C@@H](O)C[C@@]21C [Fluticasone propionate] here?
**A.** 0.997

**Q.** How did the “growth AUC normalised to DMSO control” value turn out when CCCCc1cc2ccccc2c(OCCN(C)C)n1 [Dimethisoquin hydrochloride] was run?
**A.** 0.97

**Q.** With OCCN1CCN(CCCN2c3ccccc3Sc3ccc(Cl)cc32)CC1 [Perphenazine] as the molecule, how does the “growth AUC normalised to DMSO control” value read?
**A.** 0.924

**Q.** For Cn1cnc2c1c(=O)[nH]c(=O)n2C [Theobromine], which “growth AUC normalised to DMSO control” value is on record?
**A.** 1.06

**Q.** With CC(Oc1ccccc1)C(=O)N[C@@H]1C(=O)N2[C@@H]1SC(C)(C)[C@@H]2C(=O)O (some centres not stated) [Phenethicillin potassium salt] as the molecule, how does the “growth AUC normalised to DMSO control” value read?
**A.** 0.59 (active)

**Q.** With Nc1nc2c(ncn2COCCO)c(=O)[nH]1 [Acyclovir] as the molecule, how does the “growth AUC normalised to DMSO control” value read?
**A.** 1.01

**Q.** With CC#C[C@]1(O)CC[C@H]2[C@@H]3CCC4=CC(=O)CCC4=C3[C@@H](c3ccc(N(C)C)cc3)C[C@@]21C [Mifepristone] as the molecule, how does the “growth AUC normalised to DMSO control” value read?
**A.** 0.994

**Q.** Which “growth AUC normalised to DMSO control” value does the source give for C#C[C@]1(O)CC[C@H]2[C@@H]3CCC4=CCCC[C@@H]4[C@H]3CC[C@@]21C [Lynestrenol] here?
**A.** 0.931

**Q.** Which “growth AUC normalised to DMSO control” value does the source give for CC(C)N1CCN(c2ccc(OCC3COC(Cn4cncn4)(c4ccc(Cl)cc4Cl)O3)cc2)CC1 (configuration not stated) [Terconazole] here?
**A.** 1.03

**Q.** Which “growth AUC normalised to DMSO control” value does the source give for Cc1cnc(C(=O)O)c[n+]1[O-] [Acipimox] here?
**A.** 0.94

**Q.** CCCCNc1ccc(C(=O)OCCOCCOCCOCCOCCOCCOCCOCCOCCOC)cc1 [Benzonatate] was tested. Which “growth AUC normalised to DMSO control” value did it give?
**A.** 1

**Q.** Cc1ncc(CO)c(CO)c1O [Pyridoxine hydrochloride] was tested. Which “growth AUC normalised to DMSO control” value did it give?
**A.** 0.958

**Q.** O=C(O)CN(CCN(CC(=O)O)CC(=O)O)CCN(CC(=O)O)CC(=O)O [Pentetic acid] was tested. Which “growth AUC normalised to DMSO control” value did it give?
**A.** 1.02

**Q.** How did the “growth AUC normalised to DMSO control” value turn out when O=C(COc1ccc(Cl)cc1)N1CCN(Cc2ccc3c(c2)OCO3)CC1 [Fipexide hydrochloride] was run?
**A.** 0.836

**Q.** For CCCCCCC[N+](CC)(CC)CCCCc1ccc(Cl)cc1 [Clofilium tosylate], which “growth AUC normalised to DMSO control” value is on record?
**A.** 1.01

**Q.** Which “growth AUC normalised to DMSO control” value does the source give for CN1CCN(C2=Nc3ccccc3Oc3ccc(Cl)cc32)CC1 [Loxapine succinate] here?
**A.** 0.969

**Q.** For CCc1cc(C(N)=S)ccn1 [Ethionamide], which “growth AUC normalised to DMSO control” value is on record?
**A.** 0.983

**Q.** With CN(C)CCOC(C)(c1ccccc1)c1ccccn1 (configuration not stated) [Doxylamine succinate] as the molecule, how does the “growth AUC normalised to DMSO control” value read?
**A.** 0.989

**Q.** Which “growth AUC normalised to DMSO control” value does the source give for N[C@@H]1CONC1=O [D-cycloserine] here?
**A.** 1.04

**Q.** CCCCC(CC)CN1CN(CC(CC)CCCC)CC(C)(N)C1 (configuration not stated) [Hexetidine] was tested. Which “growth AUC normalised to DMSO control” value did it give?
**A.** 1.08

**Q.** Which “growth AUC normalised to DMSO control” value does the source give for CC(C)(C)c1ccc(C(O)CCCN2CCC(C(O)(c3ccccc3)c3ccccc3)CC2)cc1 (configuration not stated) [Terfenadine] here?
**A.** 0.88

**Q.** CCCCN(CCCC)CCC(O)c1cc2c(Cl)cc(Cl)cc2c2cc(C(F)(F)F)ccc12 (configuration not stated) [Halofantrine hydrochloride] was tested. Which “growth AUC normalised to DMSO control” value did it give?
**A.** 1.06

**Q.** Which “growth AUC normalised to DMSO control” value does the source give for NC(=O)N1c2ccccc2CC(=O)c2ccccc21 [Oxcarbazepine] here?
**A.** 0.954
